“And” between values parts separate entries of the source, which are not always exact repeats. Equal entries are not always repeated. Results filed as inconclusive are left out. A structure can be active in one record and inactive in another. The source made the active and inactive calls. The call rests on the fitted dose curve; in most records, active means well fitted curve in the direction sought with a large enough effect in the repeat runs; inconclusive means weak or mixed curves; inactive means no such curve, though single readings can be large; an effect the other way counts as inactive or inconclusive.

A short description of assay [1]: A CellTox Green Cytotoxicity Assay to monitor cytotoxicity in HEK293 cells - 40 hour (AID 1224871). Further: nearly all actives have a fitted effect of over 45% in size. Further: potency means the concentration at half of the fitted maximal effect. The method in brief: (§1)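 HEK293 cells premixed with CellTox Green dye were seeded at 600 cells/well and left 5 h at 37 C/5% CO2 before pin transfer of 23 nL compound in DMSO. Fluorescence from dye bound to dead-cell DNA was read during 40 h treatment.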
The nature of assay [2]: qHTS RealTime-Glo MT Cell Viability Assay in HEK293 cells - 16 hour (AID 1224872). Further: nearly all actives have a fitted effect of over 50% in size. Further: potency means the concentration at half of the fitted maximal effect. The method in brief: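 HEK293 cells seeded with NanoLuc/prosubstrate reagent, rested 5 h at 37 C, then dosed and kept at 37 C up to 40 h. Nonlytic real-time luminescence from viable cells read at 0, 8, 16, 24, 32 and 40 h.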
The nature of assay [3]: qHTS RealTime-Glo MT Cell Viability Assay in HepG2 cells - 8 hour (AID 1224873). Further: nearly all actives have a fitted effect of over 55% in size. Further: potency means the concentration at half of the fitted maximal effect. The procedure, abridged:
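HepG2 cells mixed with RealTime-Glo MT reagents (NanoLuc plus cell-permeant prosubstrate) were seeded at 600 cells/well, incubated 5 h at 37 C/5% CO2, then pinned with compounds in DMSO; nonlytic luminescence tracked viability during 40 h treatment.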
Background: qHTS replaces the single test concentration by a dilution series.

Assay [4] is described as follows: qHTS RealTime-Glo MT Cell Viability Assay in HEK293 cells - 40 hour (AID 1224874). Further: nearly all actives have a fitted effect of over 50% in size. Further: potency means the concentration at half of the fitted maximal effect. Particulars: RealTime-Glo luminescence; max response: stronger effect = lower value. The method in brief:
(§2)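 HEK293 cells mixed with RealTime-Glo reagents (NanoLuc plus cell-permeant prosubstrate) at 600 cells/well, preincubated 5 h at 37 C/5% CO2, then given 23 nL compound in DMSO. Nonlytic luminescence from viable cells was read at 0, 8, 16, 24, 32 and 40 h.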

Assay [5] can be described thus: A CellTox Green Cytotoxicity Assay to monitor cytotoxicity in HEK293 cells - 24 hour (AID 1224875). Further: series mostly up to about 77 µM; nearly all actives have a fitted effect of over 45% in size. The method in brief:
as §1

A short description of assay [6]: qHTS RealTime-Glo MT Cell Viability Assay in HepG2 cells - 32 hour (AID 1224877). Further: nearly all actives have a fitted effect of over 55% in size. The procedure, abridged: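 HepG2 cells (600/well) were dispensed with RealTime-Glo reagents, incubated 5 h at 37 °C, then treated with compounds in DMSO for up to 40 h. Nonlytic NanoLuc luminescence reflecting viable cells was read at each stated time point.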
Assay [7] can be described thus: A CellTox Green Cytotoxicity Assay to monitor cytotoxicity in HepG2 cells - 24 hour (AID 1224878). Further: nearly all actives have a fitted effect of over 45% in size. Further: potency means the concentration at half of the fitted maximal effect. The procedure, abridged: (§3)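 HepG2 cells were seeded together with the CellTox Green dye at 600 cells/well, left 5 h at 37 C/5% CO2, then given compounds in DMSO. Fluorescence from dye bound to dead-cell DNA was read repeatedly over 40 h of treatment at 37 C.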
Assay [8] in a line: A CellTox Green Cytotoxicity Assay to monitor cytotoxicity in HepG2 cells - 40 hour (AID 1224879). Further: nearly all actives have a fitted effect of over 40% in size. Further: potency means the concentration at half of the fitted maximal effect. The procedure, abridged: as §3
Assay [9] in a line: qHTS RealTime-Glo MT Cell Viability Assay in HEK293 cells - 0 hour (AID 1224880). Further: nearly all actives have a fitted effect of over 45% in size. Further: potency means the concentration at half of the fitted maximal effect. The procedure, abridged:
as §2

Assay [10] in a line: A CellTox Green Cytotoxicity Assay to monitor cytotoxicity in HepG2 cells - 16 hour (AID 1224876). Further: nearly all actives have a fitted effect of over 45% in size. Further: potency means the concentration at half of the fitted maximal effect. The procedure, abridged:
as §3
On the % scale 0 is the no-effect control and ±100 the full control effect.

Consider `CCCC(=O)O[C@]1(C(=O)CO)CC[C@H]2[C@@H]3CCC4=CC(=O)CC[C@]4(C)[C@H]3[C@@H](O)C[C@@]21C`, for which the Potency entry in assay [1], in assay [2], in assay [3], in assay [5], in assay [6] and in assay [7] was “inactive” each time. Besides, in [8], the Potency entry is “inactive”. Besides, the max response in assay [4] was 0.181% (inactive). Moreover, the Potency in [9] was 10.7 µM (active).
Take `CCCCCSCCCCC`: the Potency result in assay [1], in assay [2], in assay [3], in assay [5], in [10] and in [6] was “inactive” each time. Besides, the Potency entry in assay [7] and in assay [8] was “inactive” each time.
As for `COc1ccc2c(c1)c(CC(=O)OCC(=O)O)c(C)n2C(=O)c1ccc(Cl)cc1`, the Potency entry in [1], in [2], in assay [3], in assay [5], in [6] and in [7] was “inactive” each time. Moreover, the Potency result in [8] and in [9] was “inactive” in each case. The max response in assay [4] is 5.11% (inactive).
In the case of `CN(C(=O)c1c(O)c2ccccc2n(C)c1=O)c1ccccc1`, the Potency result in assay [1], in [2], in [3], in [5], in [6] and in assay [7] was “inactive” in each case. The Potency result in [8] and in assay [9] was “inactive” each time. In addition, in assay [4], the max response was 9.26% (inactive).
For `CN1CCN(c2cc3c(cc2F)c(=O)c(C(=O)O)cn3-c2ccc(F)cc2)CC1`, the Potency result in [1], in assay [2], in assay [3], in assay [5], in [6] and in [7] was “inactive” throughout. In addition, the Potency result in assay [8] and in assay [9] was “inactive” in each case. For the same molecule, the max response in assay [4] was -0.934% (inactive).
Take `O=c1n(CCO)c(=O)n(CCO)c(=O)n1CCO`: the Potency entry in assay [1] was “inactive and 38.9 µM (active)”; in [10] it was “inactive and 38.9 µM (active)”; in [7], “inactive and 38.9 µM (active)”; in assay [8] it was “inactive and 43.6 µM (active)”. In addition, the Potency entry in [2], in assay [3], in assay [6] and in assay [9] was “inactive” in each case. For the same molecule, in assay [4], the max response is -3.8% (inactive) and 5.95% (inactive).
For `C1CN(CCOCCN2CCOCC2)CCO1`, the Potency result in [1], in assay [2], in assay [3], in assay [5], in assay [6] and in assay [7] was “inactive” each time. Also, the Potency entry in assay [8] and in [9] was “inactive” in each case. For the same molecule, the max response in assay [4] was 4.52% (inactive).
In the case of `O=C(O)Cc1ccc(CCNS(=O)(=O)c2ccc(Cl)cc2)cc1`, the Potency entry in assay [1], in assay [2], in assay [3], in assay [5], in [10] and in [6] was “inactive” throughout. Further, the Potency entry in assay [7], in assay [8] and in assay [9] was “inactive” each time.
As to `CC/C=C\CC/C=C/C(OCC)OCC`, the Potency result in assay [1], in assay [2], in assay [3], in assay [5], in [6] and in assay [7] was “inactive” throughout. For the same molecule, the Potency entry in assay [8] and in assay [9] was “inactive” each time. In addition, the max response in assay [4] is 11.7% (inactive).
With `C=C[Si](OC(=C)C)(OC(=C)C)OC(=C)C`, the Potency result in [1], in assay [2], in assay [3], in assay [5], in [6] and in assay [7] was “inactive” each time. Moreover, the Potency entry in assay [8] and in assay [9] was “inactive” in each case. For the same molecule, in assay [4], the max response is 13.4% (inactive).
`CCc1cccc2c(CCO)c[nH]c12`: the Potency entry in assay [1], in [2], in assay [3], in assay [5], in assay [6] and in assay [7] was “inactive” each time. Besides, the Potency result in assay [8] and in assay [9] was “inactive” each time. Further, in [4], the max response is 0.292% (inactive).
Take `CCc1ccc(O)c(OC)c1`: the Potency result in [1], in [2], in assay [3], in assay [5], in [6] and in assay [7] was “inactive” throughout. In addition, the Potency entry in assay [8] and in [9] was “inactive” throughout. Besides, the max response in assay [4] is 4.24% (inactive).
In the case of `O=C(c1ccccc1)C1CCCCC1`, the Potency in [1] is 24.5 µM (active); in assay [10], 43.6 µM (active); in assay [7], 49 µM (active); in [8] it was 49 µM (active). In addition, the Potency entry in [2], in assay [3], in assay [6] and in [9] was “inactive” in each case. The max response in assay [4] was -10.1% (inactive).
For `CC(C)(C)c1ccc(O)c(O)c1`, the Potency in assay [1] is 38.9 µM (active); in [2] it was 25.4 µM (active) and 13.8 µM (active); in [3], 34.7 µM (active); in assay [4], 20.2 µM (active) and 36 µM (active). In addition, the Potency result in assay [10], in assay [7] and in assay [8] was “inactive” each time.
Take `CC(C)(O)C#CC(C)(C)O`: the Potency result in assay [1], in assay [2], in assay [3], in assay [5], in assay [6] and in [7] was “inactive” each time. The Potency entry in assay [8] and in [9] was “inactive” each time. The max response in assay [4] was 4.69% (inactive).
On to `CCCCC/C=C\CCC=O`, for which the Potency entry in assay [1], in assay [2], in assay [3], in assay [5], in assay [6] and in assay [7] was “inactive” throughout. The Potency entry in [8] and in assay [9] was “inactive” each time. In addition, the max response in assay [4] is 1.73% (inactive).
As to `CO[Si](CCCOCC1CO1)(OC)OC` (centres undefined), the Potency entry in assay [1], in assay [2], in assay [3], in assay [5], in assay [10] and in assay [6] was “inactive” throughout. Besides, the Potency entry in assay [7], in assay [8] and in assay [9] was “inactive” in each case.
For the molecule `NC(CSCC(=O)O)C(=O)O` (centres undefined), the Potency entry in assay [1], in assay [2], in [3], in assay [5], in assay [6] and in [8] was “inactive” throughout. The Potency result in assay [9] was “inactive”. Also, in assay [4], the max response was 7.24% (inactive).
In the case of `CC(C)(C)NCCNC(C)(C)C`, the Potency entry in assay [1], in assay [2], in [3], in [5], in [10] and in assay [6] was “inactive” each time. Moreover, the Potency entry in assay [7], in assay [8] and in assay [9] was “inactive” throughout.
As to `NC(=O)c1ccc(N)cc1`, the Potency result in [1], in assay [2], in assay [3], in assay [5], in [10] and in assay [6] was “inactive” throughout. In [8], the Potency result was “inactive”.

Values taken from PubChem BioAssay (Tox21).
